Results reported in PubChem BioAssay AID1159580 (chemical genetic matrix, 2015).
Several values for one entry are separate records, joined by “and”; a condition that tells them apart may be missing. Identical values can stand only once. About 2,000 (36%) of roughly 5,500 compounds were called active. Roughly 18% stayed inconclusive and do not appear here. Cut-off read from the data, not from the text of the source: active = normalized growth mostly below about 0.91 (no sharp cut-off); inconclusive = no clear call, values can overlap the other calls; inactive = mostly above about 0.92. This is one part of the list.

Assay: chemical genetic growth profiling, strain panel (AID 1159580);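 note: tested at 20 µM; growth read once vehicle control cultures reached saturation at 30 °C; 1 = growth at the plate median or of vehicle wells; lower values mean less growth of the strain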
Details: growth OD

Measured: normalized growth

CCc1cccc2c3c([nH]c12)C(CC)(CC(=O)O)OCC3 (stereo not given)
inactive: S. cerevisiae deletion strains, locus YKL009W, strain mrt4, active compounds read low 0.965 | S. cerevisiae deletion strains, locus YKL068W, active compounds read low 1 | S. cerevisiae deletion strains, locus YKL085W, strain MDH1 (second series), active compounds read low 0.992 | S. cerevisiae deletion strains, locus YKL085W, strain MDH1, active compounds read low 0.992 | S. cerevisiae deletion strains, locus YKL160W, strain elf1, active compounds read low 0.975 | S. cerevisiae deletion strains, locus YKL190W, strain CNB1, active compounds read low 1 | S. cerevisiae deletion strains, locus YKR001C, strain vps1, active compounds read low 0.98 | S. cerevisiae deletion strains, locus YKR026C, strain gcn3, active compounds read low 0.987 | S. cerevisiae deletion strains, locus YKR091W, strain srl3, active compounds read low 0.978 | S. cerevisiae deletion strains, locus YLL001W, strain dnm1, active compounds read low 0.961 | S. cerevisiae deletion strains, locus YLL026W, active compounds read low 0.99 | S. cerevisiae deletion strains, locus YLL041C, strain sdh2, active compounds read low 0.976 | S. cerevisiae deletion strains, locus YLR027C, strain aat2, active compounds read low 0.987 | S. cerevisiae deletion strains, locus YLR039C, strain RIC1, active compounds read low 0.989 | S. cerevisiae deletion strains, locus YLR058C, strain SHM2, active compounds read low 1.01 | S. cerevisiae deletion strains, locus YLR102C, strain apc9, active compounds read low 1 | S. cerevisiae deletion strains, locus YLR113W, strain HOG1, active compounds read low 0.938 | S. cerevisiae deletion strains, locus YLR221C, strain rsa3, active compounds read low 0.993 | S. cerevisiae deletion strains, locus YLR258W, strain gsy2, active compounds read low 0.994 | S. cerevisiae deletion strains, locus YLR262C, strain YPT6 (second series), active compounds read low 0.93 | S. cerevisiae deletion strains, locus YLR262C, strain YPT6, active compounds read low 0.978 | S. cerevisiae deletion strains, locus YLR268W, strain sec22, active compounds read low 1.05 | S. cerevisiae deletion strains, locus YLR320W, strain mms22, active compounds read low 1.01 | S. cerevisiae deletion strains, locus YLR330W, strain CHS5, active compounds read low 1.01 | S. cerevisiae deletion strains, locus YLR342W, strain FKS1 (second series), active compounds read low 1.03 | S. cerevisiae deletion strains, locus YLR342W, strain FKS1, active compounds read low 0.985 | S. cerevisiae deletion strains, locus YLR357W, strain rsc2, active compounds read low 0.918 | S. cerevisiae deletion strains, locus YLR370C, strain arc18, active compounds read low 0.973 | S. cerevisiae deletion strains, locus YLR371W, strain rom2, active compounds read low 0.987 | S. cerevisiae deletion strains, locus YLR384C, strain iki3, active compounds read low 0.967 | S. cerevisiae deletion strains, locus YLR418C, strain cdc73, active compounds read low 0.995 | S. cerevisiae deletion strains, locus YML016C, strain PPZ1, active compounds read low 1 | S. cerevisiae deletion strains, locus YML032C, strain rad52, active compounds read low 1.01 | S. cerevisiae deletion strains, locus YML120C, strain ndi1, active compounds read low 0.977 | S. cerevisiae deletion strains, locus YML124C, strain tub3, active compounds read low 1 | S. cerevisiae deletion strains, locus YMR058W, strain fet3, active compounds read low 0.993 | S. cerevisiae deletion strains, locus YMR078C, strain ctf18, active compounds read low 1 | S. cerevisiae deletion strains, locus YMR125W, strain sto1, active compounds read low 0.924 | S. cerevisiae deletion strains, locus YMR129W, active compounds read low 0.972 | S. cerevisiae deletion strains, locus YMR205C, strain PFK2, active compounds read low 0.98 | S. cerevisiae deletion strains, locus YMR223W, strain ubp8, active compounds read low 0.99 | S. cerevisiae deletion strains, locus YMR231W, strain pep5, active compounds read low 0.967 | S. cerevisiae deletion strains, locus YMR263W, strain SAP30, active compounds read low 1.01 and 1 | S. cerevisiae deletion strains, locus YMR307W, strain GAS1, active compounds read low 0.923 and 1.01 | S. cerevisiae deletion strains, locus YNL067W, strain RPL9B, active compounds read low 1.02 | S. cerevisiae deletion strains, locus YNL071W, strain lat1, active compounds read low 0.988 | S. cerevisiae deletion strains, locus YNL128W, strain TEP1, active compounds read low 1.01 | S. cerevisiae deletion strains, locus YNL153C, strain GIM3, active compounds read low 1.02 | S. cerevisiae deletion strains, locus YNL175C, strain NOP13, active compounds read low 0.994 | S. cerevisiae deletion strains, locus YNL183C, strain NPR1, active compounds read low 0.93 | S. cerevisiae deletion strains, locus YNL197C, strain WHI3, active compounds read low 0.954 | S. cerevisiae deletion strains, locus YNL209W, strain ssb2, active compounds read low 0.972 | S. cerevisiae deletion strains, locus YNL224C, strain SQS1, active compounds read low 0.987 | S. cerevisiae deletion strains, locus YNL233W, strain BNI4, active compounds read low 1.01 | S. cerevisiae deletion strains, locus YNL248C, strain rpa49, active compounds read low 0.981 | S. cerevisiae deletion strains, locus YNL250W, strain rad50, active compounds read low 0.992 | S. cerevisiae deletion strains, locus YNL271C, strain bni1, active compounds read low 1.01 | S. cerevisiae deletion strains, locus YNL298W, strain CLA4, active compounds read low 0.984 | S. cerevisiae deletion strains, locus YNL307C, strain MCK1, active compounds read low 1 | S. cerevisiae deletion strains, locus YNL322C, strain KRE1 (second series), active compounds read low 0.965 | S. cerevisiae deletion strains, locus YNL322C, strain KRE1, active compounds read low 1 | S. cerevisiae deletion strains, locus YNR049C, strain mso1, active compounds read low 0.963 | S. cerevisiae deletion strains, locus YNR052C, strain pop2, active compounds read low 1.01 | S. cerevisiae deletion strains, locus YOL006C, strain TOP1, active compounds read low 1.08 | S. cerevisiae deletion strains, locus YOL012C, strain htz1 0.943 | S. cerevisiae deletion strains, locus YOL147C, strain pex11, active compounds read low 1 | S. cerevisiae deletion strains, locus YOR001W, strain rrp6, active compounds read low 0.949 | S. cerevisiae deletion strains, locus YOR061W, strain CKA2, active compounds read low 1.01 | S. cerevisiae deletion strains, locus YOR069W, strain VPS5, active compounds read low 1 | S. cerevisiae deletion strains, locus YOR070C, strain gyp1, active compounds read low 0.981 | S. cerevisiae deletion strains, locus YOR080W, strain dia2, active compounds read low 0.972 | S. cerevisiae deletion strains, locus YOR083W, strain WHI5 (second series), active compounds read low 0.978 | S. cerevisiae deletion strains, locus YOR083W, strain WHI5, active compounds read low 0.987 | S. cerevisiae deletion strains, locus YOR106W, strain vam3, active compounds read low 0.969 | S. cerevisiae deletion strains, locus YOR136W, strain idh2, active compounds read low 0.998 | S. cerevisiae deletion strains, locus YOR144C, strain elg1, active compounds read low 1 | S. cerevisiae deletion strains, locus YOR184W, strain ser1, active compounds read low 1.01 | S. cerevisiae deletion strains, locus YOR231W, strain MKK1, active compounds read low 0.986 | S. cerevisiae deletion strains, locus YOR265W, strain rbl2, active compounds read low 1 | S. cerevisiae deletion strains, locus YOR270C, strain vph1, active compounds read low 0.969 | S. cerevisiae deletion strains, locus YOR290C, strain snf2, active compounds read low 1 | S. cerevisiae deletion strains, locus YOR316C, strain cot1, active compounds read low 1 | S. cerevisiae deletion strains, locus YPL051W, strain arl3, active compounds read low 0.994 | S. cerevisiae deletion strains, locus YPL055C, strain LGE1, active compounds read low 0.989 | S. cerevisiae deletion strains, locus YPL078C, strain atp4, active compounds read low 0.963 | S. cerevisiae deletion strains, locus YPL106C, strain sse1, active compounds read low 1.03 | S. cerevisiae deletion strains, locus YPL240C, strain hsp82, active compounds read low 0.976 | S. cerevisiae deletion strains, locus YPL241C, strain CIN2, active compounds read low 1.01 | S. cerevisiae deletion strains, locus YPL256C, strain CLN2, active compounds read low 0.981 | S. cerevisiae deletion strains, locus YPR119W, strain clb2, active compounds read low 1.01 | S. cerevisiae deletion strains, locus YPR141C, strain kar3, active compounds read low 1 | S. cerevisiae deletion strains, locus YPR163C, strain tif3, active compounds read low 1.01 | S. cerevisiae deletion strains, locus YPR167C, strain met16, active compounds read low 1.01 | S. cerevisiae deletion strains, strain wtn01, active compounds read low 0.994 | S. cerevisiae strains, strain wild type, active compounds read low 0.999
